Source: PubChem BioAssay AID504850 (National Center for Advancing Translational Sciences (NCATS), 2011)
Out of some 2,300 compounds screened, about 1,200 (52%) were called active. Roughly 34% stayed inconclusive and do not appear here. The set was probably picked from earlier hits. This is one part of the list. A number with no mark means an inactive call. Calls follow the shape of the dose curve; as a rule, active = well fitted inhibition curve with a large enough effect; inconclusive = small, poorly fitted or top-dose-only effect, or effect the other way; inactive = no such curve, though single readings can be large or run the other way.

Experiment: Confirmation screen for delayed death inhibitors of the malarial parasite plastid, 48 hour incubation; also: nearly all actives have a fitted effect of over 65% in size
Settings: P. falciparum-infected erythrocytes, luciferase growth; series mostly up to 28.7 µM; activity change, negative = inhibition: at the top concentration
Outline: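 Single-generation (48 h, 37 C) exposure of integrated firefly luciferase-reporter P. falciparum in red cells, 0.1% parasitemia at 2% hematocrit, Albumax-supplemented RPMI. Falling luciferase signal marks parasite growth inhibition.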
% is scaled to controls: 0 for no effect and ±100 for the full control effect; potency is read from the fitted curve at half-maximal effect.

Row | SMILES | Potency | activity change, negative = inhibition [%]
1 | C/C=C(\C)CN1CCc2cc(OC)c(OC)cc2C1 | – | -12.9
2 | O=C(Nc1ccc(F)cc1)c1ccc(CN2CCc3ccccc3C2)cc1 | 12.6 µM (active) | –
3 | COCCn1c(=O)[nH]c2cc(C(=O)NCc3ccccc3)ccc2c1=O | – | 2.77
4 | CC(C)Cc1ccc(CN2CCCC(NC(=O)CCn3cnnn3)C2)cc1 (stereo not drawn) | – | -7.89
5 | O=C(N/N=C/c1cccn1-c1ccc([N+](=O)[O-])cc1)c1cccnc1 | 10 µM (active) | –
6 | CC1(C)CC(=O)C=C(NC2=CC3OC(c4ccccc4)OCC3OC2=O)C1 (stereo not drawn) | – | 6.44
7 | Cc1[nH]c(C)c(C(=O)/C=C/c2ccc([N+](=O)[O-])cc2)c1C | 12.6 µM (active) | –
8 | CC(C)C(=O)N1CCN(c2ccc(NC(=O)c3ccc([N+](=O)[O-])o3)cc2)CC1 | 8.91 µM (active) | –
9 | CCCn1cc(S(=O)(=O)c2ccc(Cl)cc2)c(=O)c2cc(OC)ccc21 | 12.6 µM (active) | –
10 | COc1ccc(S(=O)(=O)N(C)c2ccc(C(=O)Nc3cccnc3)cc2)cc1OC | 14.1 µM (active) | –
11 | Cc1ccc(S(=O)(=O)N2CCN(C(=O)c3ccc(Br)o3)CC2)c(C)c1 | 10 µM (active) | –
12 | CCN(CC)S(=O)(=O)c1cccc(NC(=O)c2cc(-c3cccs3)nn2-c2ccccc2)c1 | 11.2 µM (active) | –
13 | COc1cc2cc(CN(CCc3ccccc3C)C(=S)NCCCN3CCOCC3)c(=O)[nH]c2cc1OC | 7.94 µM (active) | –
14 | CCOc1ccccc1CN1C(=O)NC(C)(c2ccccc2)C1=O (stereo not drawn) | – | -30.8
15 | COc1cccc(NC(=O)CSc2nc3ccccc3nc2N2CCCC2)c1 | 14.1 µM (active) | –
16 | O=[N+]([O-])c1cccc(-c2c[n+]3c(n2-c2ccccc2)SCC3)c1 | 2.51 µM (active) | –
17 | CCOc1ccccc1NC(=S)N1CCN(c2cccc(OC)c2)CC1 | – | -10.4
18 | O=S(=O)(Nc1ccc(O)c(Sc2nc3ccccc3s2)c1)c1cccc2ccccc12 | 15.8 µM (active) | –
19 | C(=C\c1nc(N2CCCCCC2)c2ccccc2n1)/c1ccccc1 | 6.31 µM (active) | –
20 | Cc1cc(=O)oc2c1ccc1oc(/C(=N/O)c3ccccc3)c(C)c12 | 7.94 µM (active) | –
21 | Nc1ccc2nc(-c3ccc(-c4nc5ccc(N)cc5[nH]4)cc3)[nH]c2c1 | 7.08 µM (active) | –
22 | Cc1ccc(-c2cc(C(=O)N/N=C/c3ccoc3)c3ccccc3n2)cc1 | 12.6 µM (active) | –

Row | SMILES | Potency | activity change, negative = inhibition [%]
23 | CCOC(=O)c1sc(NC(=O)CSc2ncccn2)nc1C | – | -42.1
24 | O=C(NC1CCCC1)c1ccc([N+](=O)[O-])s1 | 14.1 µM (active) | –
25 | COc1cccc(NC(=O)[C@H](Cc2c[nH]c3ccccc23)NC(=O)[C@@H]2Cc3ccccc3CN2)c1 | 14.1 µM (active) | –
26 | O=C(Nc1ccc(N2CCOCC2)c(Cl)c1)c1cc2ccccc2o1 | 2.51 µM (active) | –
27 | Cc1cc(C)n(Cc2ccc(C(=O)N/N=C/c3ccc(-c4ccc([N+](=O)[O-])cc4)o3)o2)n1 | 8.91 µM (active) | –
28 | CC1(C)Cc2c(ccc3ccccc23)C(c2cc3ccccc3oc2=O)=N1 | 12.6 µM (active) | –
29 | COc1cnc(-c2ccccn2)nc1N(C)c1ccccc1 | 3.55 µM (active) | –
30 | O=C(Nc1ccccc1O)c1ccc([N+](=O)[O-])cc1 | 15.8 µM (active) | –
31 | CC(C)C1N=C(c2ccc3c(c2)OCO3)CC(c2ccccc2O)N1 (stereo not drawn) | 12.6 µM (active) | –
32 | CCc1nc(SCC(=O)Nc2ccccc2OC)c2c(C)c(C)sc2n1 | 12.6 µM (active) | –
33 | CCOc1ccc(CCNC(=O)COC(=O)c2ccc(C)s2)cc1OCC | 10 µM (active) | –
34 | Cc1ccc(CN2CCC(CNS(=O)(=O)c3ccc(-c4ccc(=O)[nH]n4)s3)CC2)cc1 | 5.01 µM (active) | –
35 | O=C(OCC(=O)N1CCN(c2ccccc2)CC1)c1cc(Cl)ccc1[N+](=O)[O-] | – | 3.6
36 | Cc1ccc(Cl)cc1Nc1nc(-c2sc(NC(=O)C(C)(C)C)nc2C)cs1 | 5.01 µM (active) | –
37 | O=C(Nc1ccccc1)c1cccc(S(=O)(=O)NCc2ccco2)c1 | – | -16.7
38 | CSc1ccccc1OCc1cc(C(=O)NCCn2ccnc2C)no1 | – | 15.8
39 | CCOC(=O)CSc1nc2sc3c(c2c(=O)n1C1CCCCC1)CCN(C)C3 | 3.16 µM (active) | –
40 | Cc1cc(NC(=O)CSc2sc3c(O)cc(=O)[nH]c3c2C#N)ccc1Br | 14.1 µM (active) | –
41 | Cc1ccc(NC(=O)CSc2nc3ccccc3c(=O)n2CCCN2CCCCC2)cc1Cl | 7.94 µM (active) | –
42 | CCN1CCCC1CNC(=O)c1ccc2c(c1)N(Cc1ccccc1F)C(=O)c1ccccc1S2(=O)=O (stereo not drawn) | 5.01 µM (active) | –
43 | COc1ccc(N2CCN(C(=O)CSc3nc4cc(OC)c(OC)cc4cc3C#N)CC2)cc1 | 7.94 µM (active) | –
44 | Cn1nccc1C(=O)N1CCc2c([nH]c3ccccc23)C1c1ccc(F)cc1 (stereo not drawn) | 7.94 µM (active) | –

Row | SMILES | Potency | activity change, negative = inhibition [%]
45 | COc1ccc(-c2cc(C(=O)Nc3cc(C)n(Cc4ccc(Cl)cc4)n3)no2)cc1OC | 0.355 µM (active) | –
46 | C[C@@H](CN1C2=NC[C@H](Cc3ccc(O)cc3)N2C[C@H]1Cc1ccc(O)cc1)NC(=O)CCC1CCCCC1 | 8.91 µM (active) | –
47 | Cc1ccc(C(=O)OCc2nc(N)nc(Nc3ccccc3C)n2)cc1 | 12.6 µM (active) | –
48 | CCOC(=O)c1ccc(Nc2nc(=O)c3cccnc3s2)cc1 | – | 8.09
49 | CSc1ccccc1OCc1cc(C(=O)N(C)CCc2c(C)n[nH]c2C)no1 | 12.6 µM (active) | –
50 | COc1ccc(C(=O)N2CCN(S(=O)(=O)c3ccc(C)cc3C)CC2)cc1OC | 12.6 µM (active) | –
51 | O=C(O)c1nn(CCOc2ccc(Cl)cc2Cl)c(=O)c2ccccc12 | – | -10
52 | O=C(C[n+]1cc(Br)cc2ccccc21)c1ccccc1 | 10 µM (active) | –
53 | Fc1ccc(C2CC(c3ccco3)=NN2c2ccccc2)cc1 (stereo not drawn) | – | -23.2
54 | C#CCOCCOCCOCCNc1nc(N2CCN(C(=O)Cn3cc(CC(C)O)nn3)CC2)nc(N2CCN(C(=O)[C@H](C)n3cc(CCCN=C(N)N)nn3)CC2)n1 (stereo partly drawn) | – | -25.6
55 | CCOC(=O)c1c[nH]c2cc(OCC(C)C)c(OCC(C)C)cc2c1=O | 0.199 µM (active) | –
56 | O=C(c1cccc(S(=O)(=O)N2CCc3ccccc32)c1)N1CCN(c2ccccc2)CC1 | 14.1 µM (active) | –
57 | COc1ccc(-c2cc(-c3ccccc3)nc(SC(C)C(=O)O)c2C#N)cc1 (stereo not drawn) | 14.1 µM (active) | –
58 | COc1ccc([N+](=O)[O-])c(S(=O)(=O)c2ccc(Cl)cc2)n1 | – | -12.9
59 | COc1ccc(C(c2c(C)n(C)n(-c3ccccc3)c2=O)c2c(C)n(C)n(-c3ccccc3)c2=O)cc1 | 14.1 µM (active) | –
60 | C/C(N)=C(/C#N)C(=O)COC(=O)c1cc(C)n(-c2ccc(F)cc2)c1C | 10 µM (active) | –
61 | COc1cc(C2Oc3ccccc3C=C2[N+](=O)[O-])cc(OC)c1OC (stereo not drawn) | 14.1 µM (active) | –
62 | O=C(NCc1ccccc1)C(c1cccnc1)N(C(=O)c1ccccn1)c1ccccc1F (stereo not drawn) | – | -19.9
63 | COc1ccc(CNC(=O)c2cc(S(=O)(=O)N3CCOCC3)cn2C)cc1 | – | -18.3
64 | CCCN1CCc2c(sc3nc(SCC)n(-c4ccccc4)c(=O)c23)C1 | 1.78 µM (active) | –
65 | Cc1nc(-c2ccc(S(=O)(=O)N3CCCN(CCc4ccccc4)CC3)s2)cs1 | 10 µM (active) | –
66 | O=C(c1cccc(Cl)c1)c1nn(-c2ccccc2)c(=O)cc1C(F)(F)F | 12.6 µM (active) | –

Row | SMILES | Potency | activity change, negative = inhibition [%]
67 | Cc1[nH]c2ccccc2c(=O)c1C(=O)/C=C/c1ccccc1 | 6.31 µM (active) | –
68 | CCN(CCN1CCCC1)C(=O)c1cc(COc2ccccc2SC)on1 | 15.8 µM (active) | –
69 | N#CC(C#N)=C1C=CC=CN1/C(=C\c1ccco1)C(=O)c1ccc(Br)cc1 | 15.8 µM (active) | –
70 | COc1cccc(NC(=O)c2nc(S(C)(=O)=O)ncc2Cl)c1 | – | -26.2
71 | O=S1(=O)C=C(Sc2nc3cc(Cl)ccc3o2)c2ccccc21 | 11.2 µM (active) | –
72 | O=C(NC1CCCCC1)C(c1ccncc1)N(Cc1ccccc1)C(=O)c1ccc(-c2ccccc2)[nH]1 (stereo not drawn) | 4.47 µM (active) | –
73 | CCOC(=O)c1c(NC(=O)c2c(-c3ccccc3)noc2C)sc(C)c1-c1ccccc1 | 6.31 µM (active) | –
74 | O=C(COc1ccccc1)N1c2ccccc2Sc2ccccc21 | 14.1 µM (active) | –
75 | Cc1ccccc1OCC(=O)NCCC1=CCCCC1 | – | -31.7
76 | Cc1c(/C=N/Nc2nc3ccccc3[nH]2)c2ccccc2n1C | 0.708 µM (active) | –
77 | Cc1ccc(C)c(SCc2noc(C(=O)NC(C)C)c2C(=O)O)c1 | – | -13.7
78 | CC(Oc1ccccc1F)C(=O)Nc1ccc2ccccc2c1 (stereo not drawn) | – | 34.4
79 | CCOC(=O)Cn1nnnc1C(CC)N(Cc1cccs1)Cc1cc2ccc(OC)cc2[nH]c1=O (stereo not drawn) | 10 µM (active) | –
80 | CCCCCNc1nc2sc3c(c2c(=O)n1-c1cccc(Cl)c1)CCN(C)C3 | 7.08 µM (active) | –
81 | CC1=C(C(=O)NC2CC(C)(C)Cc3c2cnn3-c2ccc(C)cc2)OCCO1 (stereo not drawn) | 12.6 µM (active) | –
82 | CC[C@@H](C)C(NC(=O)OC(C)(C)C)c1cn([C@@H](CCCCNC(=O)OC(C)(C)C)C(=O)N2CCN(C(=O)OC(C)(C)C)CC2)nn1 (stereo partly drawn) | 2 µM (active) | –
83 | CCN(CC)C1=N/C(=C\c2ccc(OC)cc2)C(=O)N1c1ccccc1 | 14.1 µM (active) | –
84 | COc1ccc(S(=O)(=O)N2CCCN(S(=O)(=O)c3ccc(OC)c(C)c3)CC2)cc1C | 14.1 µM (active) | –
85 | C=CCN=c1scc(-c2ccc(F)cc2)n1/N=C/c1ccccn1 | 6.31 µM (active) | –
86 | CSc1nnc2c3ccccc3n(CCc3ccccc3)c2n1 | 15.8 µM (active) | –
87 | O=C(NCc1cccc(Cl)c1)C1CCC(=O)N(CC2CCCCC2)C1 (stereo not drawn) | 14.1 µM (active) | –
88 | OC(c1cc(C(F)(F)F)nc2c(Cl)cc(Cl)cc12)C1CCCCN1 (stereo not drawn) | 0.0282 µM (active) | –
